SMN2 splice enh = SMN2 splice variant enhancement; HEK293 SMN2-luciferase splicing reporter, luminescence, 30-36 h; Potency, µM (top dose mostly 46.1 µM), inactives show top-dose activity change, positive = activation, actives largely listed as activators; 210,000 tested, 2.8% active; AID 1458; also: % of control where 0% means no effect; nearly all actives have a fitted effect of over 55% in size
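HEK293 cells carry an SMN2 […]–luciferase reporter in which exon 7 inclusion puts luciferase in frame. Cells were plated 10-12 h before compound addition, then incubated 30-36 h at 37C. ONE-Glo luminescence was read; sodium butyrate at 4.5 mM final served as control.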
FLuc counter = firefly luciferase modulation, counter-screen for miR-21 project; 360,000 tested, 6.9% active; Potency, µM (top dose mostly 57.5 µM), without a hit: at the top dose activity change, negative = inhibition, hits mostly inhibitors; purified FLuc, Km substrates, luminescence inhibition;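 also: plate controls were vehicle for no effect and reference inhibitor for full effect; nearly all actives have a fitted effect of over 55% in size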
Target sequence (P08659 whole entry, looked up): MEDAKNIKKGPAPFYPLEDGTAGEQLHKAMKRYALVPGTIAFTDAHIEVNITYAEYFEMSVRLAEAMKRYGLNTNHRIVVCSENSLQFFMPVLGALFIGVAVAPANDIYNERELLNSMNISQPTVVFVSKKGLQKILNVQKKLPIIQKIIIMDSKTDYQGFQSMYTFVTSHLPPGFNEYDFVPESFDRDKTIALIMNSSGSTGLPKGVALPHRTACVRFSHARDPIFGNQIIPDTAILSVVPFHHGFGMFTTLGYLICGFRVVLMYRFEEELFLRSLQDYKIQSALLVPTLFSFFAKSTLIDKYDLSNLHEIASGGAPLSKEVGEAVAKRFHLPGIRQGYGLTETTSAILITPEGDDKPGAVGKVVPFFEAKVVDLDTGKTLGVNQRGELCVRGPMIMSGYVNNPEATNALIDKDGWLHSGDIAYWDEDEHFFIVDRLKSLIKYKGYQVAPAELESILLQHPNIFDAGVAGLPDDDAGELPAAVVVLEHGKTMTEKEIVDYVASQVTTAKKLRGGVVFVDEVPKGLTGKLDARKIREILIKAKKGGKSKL
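Purified P. pyralis luciferase (10nM final) with 10uM D-luciferin and 10uM ATP (Km levels) in 50mM Tris acetate pH 7.5, 10mM Mg acetate, 0.01% Tween-20, 0.05% BSA; qHTS 6-point titration, ~60 µM downward; luminescence read.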
Rab9 prom act = Rab9 promoter activation | Potency, µM (top dose mostly 9.22 µM), for inactives: at the highest dose activation, negative = inhibition, most hits filed as activators | 320,000 tested, 2.8% active | AID 485297 | Huh7 Rab9 promoter-luciferase reporter, luminescence, 24 h; also: % of control where 0% means no effect; nearly all actives have a fitted effect of over 60% in size
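Luminescence read-out: Huh7 cells stably expressing Rab9-luciferase, treated 24 h with compound at 37 °C, then lysed with luciferase reagent for 10 min at ambient before reading.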
NPC1 prom act = activators of NPC1 promoter; Huh7 NPC1 promoter luciferase reporter, 24 h; Potency, µM (highest dose often 9.22 µM), inactives show at the top dose activation, usual class: activators; 320,000 tested, 2.4% active; also: % of control where 0% means no effect; nearly all actives have a fitted effect of over 60% in size
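Stably transfected Huh7 (NPC1 promoter→luciferase), 1500 cells/well in Opti-MEM + 10% FBS, 2 h settle, then compound 24 h at 37 °C. Luminescence after 10 min with Amplite reagent.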
ELG1 genotox = induces genotoxicity in HEK293T cells with luciferase-tagged ELG1; HEK293T ELG1-luciferase reporter, luminescence, 16 h; Potency, µM (series often up to 46 µM), for inactives: at the top dose activity change, positive = activation, usual class: activators; 330,000 tested, 1.3% active; AID 504466; also: % of control where 0% means no effect; nearly all actives have a fitted effect of over 60% in size
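ELG1-luciferase HEK293T cells, 2,000/well; compound pinned in; 16 hr, 37 °C, 5% CO2; ONE-Glo, 30 min RT; luminescence on CCD imager.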
Luc counter = Kinase-Glo luciferase inhibition (counter-screen). Q27757. Kinase-Glo luciferase, ATP luminescence, 8 min. Potency, µM (titrated, usually from 38.3 µM), inactives show at the highest dose activity change, negative = inhibition, hits mostly inhibitors. 200,000 tested, 0.28% active. AID 1379; also: % is scaled to controls: 0 for no effect and ±100 for the full control effect; nearly all actives have a fitted effect of over 60% in size
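Compound is pinned into ATP-containing buffer (10 uM ATP, imidazole pH 7.2, 7 mM MgCl2). Kinase-Glo luciferase reagent is then added. Light output is recorded following an 8-min room-temperature incubation.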
* hit, by the source's call; [ ] = dose if it differs, or a comment. An excerpt weighted towards active compounds, which were near 7.3% of everything screened. Calls follow the shape of the dose curve; as a rule, active = well fitted curve in the direction sought with a large enough effect; inconclusive = small, poorly fitted or top-dose-only effect, or another doubt; inactive = no such curve, though single readings can be large; an effect the other way counts as inactive or inconclusive. Potency is read from the fitted curve at half-maximal effect.

For O=C(/C=C/c1ccccc1Cl)c1ccc[nH]1 the results were SMN2 splice enh 19%, FLuc counter 7.6µM*, Rab9 prom act 27%, NPC1 prom act 10%, ELG1 genotox inconclusive and Luc counter -11%.
Nc1nc(-c2ccc(-c3ccccc3)cc2)cs1 was read as SMN2 splice enh 0.5µM*, FLuc counter 2.4µM*, Rab9 prom act 0.4µM*, NPC1 prom act 0.79µM*, ELG1 genotox inconclusive and Luc counter -17%.
Screening CCN(c1ccc(NC(=O)COC(=O)c2ccc3ccccc3n2)cc1)C(C)C returned SMN2 splice enh -12%, FLuc counter 15µM*, Rab9 prom act -1%, NPC1 prom act -3%, ELG1 genotox 3% and Luc counter -6%.
For O=C(N/N=C/c1ccnc2ccccc12)c1ccccc1O the results were FLuc counter 11µM*, Rab9 prom act 8%, NPC1 prom act 15% and ELG1 genotox 15%.
COc1ccc(NC(=O)C2CCCO2)c(OC)c1 (stereo not drawn) was read as FLuc counter -2%, Rab9 prom act 17%, NPC1 prom act -1% and ELG1 genotox 0%.
Screening COCc1nc2oc3ccc(C)cc3c(=O)c2cc1C(=O)OC returned FLuc counter 11µM*, Rab9 prom act 1.8µM*, NPC1 prom act inconclusive and ELG1 genotox inconclusive.
Screening COc1ccc(-c2nc(CN3CCN(c4ncnc5ccccc45)CC3)c(C)o2)c(OC)c1 returned FLuc counter 0%, Rab9 prom act -34%, NPC1 prom act -20%, ELG1 genotox -18% and Luc counter -3%.
O=C(NNC1=Nc2cccc3cccc1c23)c1ccccc1Br was read as SMN2 splice enh -23%[1.84 µM], FLuc counter -1%, Rab9 prom act 0%, NPC1 prom act 0%, ELG1 genotox 4% and Luc counter -2%.
Screening O=C(NC(=S)Nc1ccccc1O)c1ccccc1Cl returned SMN2 splice enh 13µM*, FLuc counter 24µM*, Rab9 prom act 3.2µM*, NPC1 prom act inconclusive, ELG1 genotox inconclusive and Luc counter 2%.
N#C/C(=C\c1cccnc1)c1ccc(Br)cc1 was read as FLuc counter inconclusive, Rab9 prom act 1%, NPC1 prom act 5% and ELG1 genotox 2%.
Cc1ccc(C(=O)N2CCN(c3ccccc3F)CC2)cc1NC(=O)c1nsc2ccccc12 was read as FLuc counter -13%.
COc1ccc(/C=C/C(=O)Nc2sc(C)c(C)c2C(=O)O)cc1 was read as SMN2 splice enh 1% and FLuc counter 1.3µM*.
Screening COc1nc(-c2ccccc2)ccc1-c1noc(-c2ccccc2)n1 returned SMN2 splice enh inconclusive, FLuc counter 24µM*, Rab9 prom act 2.8µM*, NPC1 prom act 4µM*, ELG1 genotox 18µM* and Luc counter -1%.
`COc1ccccc1NC(=O)c1csc2c1CCC(C)C2` (stereo not drawn) gave FLuc counter inconclusive, Rab9 prom act 29%, NPC1 prom act inconclusive, ELG1 genotox 16% and Luc counter -8%.
COc1ccccc1/C=C/C(=O)c1ccccc1 was read as FLuc counter 1.9µM*, Rab9 prom act inconclusive, NPC1 prom act inconclusive and ELG1 genotox inconclusive.
`Cc1cc(C(=O)NNC(=O)c2ccc(Cl)cc2)no1` gave FLuc counter 2%, Rab9 prom act -6%, NPC1 prom act -8% and ELG1 genotox 3%.
Screening Cc1cc(NS(=O)(=O)c2ccc(-c3ccccc3)cc2)no1 returned SMN2 splice enh 17%, FLuc counter -6%, Rab9 prom act 13%, NPC1 prom act -1%, ELG1 genotox 1% and Luc counter -4%.
Screening COC(=O)COc1ccc2c(=O)c(-c3ccccc3)coc2c1 returned FLuc counter 17µM*, Rab9 prom act 1%, NPC1 prom act 3% and ELG1 genotox -2%.
`CCC(=O)Nc1ccc(-c2nnc(SCc3ccc(C(=O)Nc4nccs4)cc3)n2CC)cc1` gave SMN2 splice enh -7%, FLuc counter 11µM*, NPC1 prom act 3%, ELG1 genotox -2% and Luc counter -5%.
CC(C)Oc1ccc2c(=O)c(-c3ccccc3)coc2c1 was read as SMN2 splice enh 3.2µM*, FLuc counter 1.7µM*, Rab9 prom act 0.89µM*, NPC1 prom act 0.79µM*, ELG1 genotox 9.2µM* and Luc counter -5%.
For COc1ccc(C(=O)C2CCCN(C3Cc4ccccc4C3)C2)c(OC)c1 (stereo not drawn) the results were FLuc counter 27µM*, Rab9 prom act inconclusive, NPC1 prom act 30%, ELG1 genotox 24% and Luc counter -2%.
c1ccc(CN2CCOCC2)cc1 was read as SMN2 splice enh 17%, FLuc counter 0%, Rab9 prom act 2%, NPC1 prom act 0%, ELG1 genotox 3% and Luc counter -3%.
`COc1ccccc1NC(=O)C(=O)NNS(=O)(=O)c1ccc2ccccc2c1` gave FLuc counter inconclusive, Rab9 prom act -2%, NPC1 prom act 1% and ELG1 genotox 3%.
Cc1cccc(C)c1-n1c(C)cc(/C=C2\NC(=O)NC2=O)c1C was read as SMN2 splice enh 12%, FLuc counter inconclusive, Rab9 prom act -8%, NPC1 prom act -1%, ELG1 genotox 14% and Luc counter -2%.
`Cc1nn(Cc2ccc(F)cc2)c(C)c1NC(=O)c1cc2ncc(Br)cn2n1` gave FLuc counter -1%, Rab9 prom act -11%, NPC1 prom act 0%, ELG1 genotox -6% and Luc counter -1%.
`CCOc1ccc(CN(C)C(=O)c2ccc3c(c2)NC(=O)C(C)S3)cc1OC` (stereo not drawn) gave Rab9 prom act -10%, NPC1 prom act -8% and ELG1 genotox -2%.
For Nc1nc(-c2ccc(Oc3ccccc3)cc2)cs1 the results were FLuc counter 13µM*, Rab9 prom act inconclusive, NPC1 prom act inconclusive and ELG1 genotox inconclusive.
`O=c1c(Cl)c(N2CCCCC2)cnn1-c1nc2ccccc2[nH]1` gave SMN2 splice enh -63%, FLuc counter 0.38µM*, Rab9 prom act 0.11µM*, NPC1 prom act inconclusive, ELG1 genotox inconclusive and Luc counter 1.6µM*.

High-throughput results (PubChem)
